In PubChem BioAssay (NCI) one finds growth data, which are given here for 7 molecules.

The panel holds about 83,000 compounds, 20% with a hit somewhere; the sample as a whole holds those more often.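 In brief: 96-well plates, 48 h treatment, single concentration, percent growth endpoint.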 The source made the active and inactive calls. How the source made its calls: active means growth percent below 10; inactive means the rest.

The test system of this test is OVCAR-3 ovarian. The test is described as follows: NCI-60 one-dose screen, 48 h (100 = growth as untreated, 0 = no growth, -100 = all killed). As to conditions: 10 µM.
Take `O=C(COc1ccc(NC(=O)Nc2ccc(Cl)cc2)cc1)N=Nc1c(O)[nH]c2ccc([N+](=O)[O-])cc12`: the growth is -55.9% (active).
Under `Cc1ccc(/C=C/C(=O)c2ccc(S(=O)(=O)NCCNc3nc(Nc4ccc(F)cc4)nc(N(C)C)n3)cc2)cc1` stands -55.9% (active); under `CCN1CCN(c2ccc(NC(=O)Nc3ccc(-c4cc(C(=O)NC(C)C)c5ncccc5n4)cc3)cc2C(F)(F)F)CC1`, -60.1% (active).
Consider `CCOc1ccc(Nc2nc3ccccc3nc2Nc2ccc(OCC)cc2)cc1`, for which the growth is 22.5% (inactive).
As to `O=C(c1ccc(Cl)cc1)C1[C@H](c2ccc(Br)cc2)[C@@H](c2ccccc2)NC12C(=O)Nc1ccc(Br)cc12` (some centres not stated), the growth was -89.7% (active).
Consider `COc1cnc2c(c1)C(=O)c1c-2n(CCCNC(C)C)c(=O)c2cc(OC)c(OC)cc12`, for which the growth was 5.2% (active).
Turning to `OCCCNc1oc(-c2ccccc2)nc1[P+](c1ccccc1)(c1ccccc1)c1ccccc1`, the growth is -8.66% (active).
